Source: PubChem BioAssay (Tox21)
Values without a mark were called inactive. Unless noted, calls follow the shape of the full dose curve. Results filed as inconclusive are left out.

Test system: not listed separately
Experiment: qHTS assay to identify small molecule antagonists of the estrogen receptor beta (ER-beta) signaling pathway - cell viability counter screen (AID 1259382; active = well fitted cell-killing curve with a large enough effect in the repeat runs;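 also: HEK293T cells carrying ER-beta-UAS-bla reporter stimulated with estradiol; nearly all actives have a fitted effect of over 55% in size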)
Details: ER-beta-UAS-bla HEK293T viability, CellTiter-Glo luminescence, 16 h; series mostly up to 92.4 µM; activity change, negative = cytotoxicity: at the top concentration
Outline: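 Readout: luminescence, CellTiter-Glo, same wells as bla assay. System: ER-beta-UAS-bla GripTite HEK293T, 2% charcoal-stripped FBS. Exposure: compounds plus 1nM 17-beta-estradiol, 16 hr, 37C.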
% is scaled to controls: 0 for no effect and ±100 for the full control effect.

SMILES	activity change, negative = cytotoxicity
CCNc1nc(N)nc(Cl)n1	0.708%
COC(CC(C)CCCC(C)(C)O)OC (centres undefined)	8.72%
CC(=O)NNC(C)=O	2.18%
Nc1ccn([C@H]2CS[C@@H](CO)O2)c(=O)n1	1.34%
Nc1ccc(S(=O)(=O)NCc2ccccc2)cc1	-6.73% [at 42.5 µM]
CCN(CC)C(=O)N1CCN(C)CC1	6.57% [at 42.5 µM]
CC(C)(C)S	0.271%
CCOC(=O)N1CCC(Nc2ccc(Cl)cc2N)CC1	-14.1% [at 42.5 µM]
CC(=O)OCC(=O)[C@@]1(OC(C)=O)[C@@H](C)C[C@H]2[C@@H]3C[C@H](F)C4=CC(=O)C=C[C@]4(C)[C@@]3(F)[C@@H](O)C[C@@]21C	-15% [at 42.5 µM]
CCCCCCOC(=O)CCCCC	1.85%
CC/C=C\C/C=C\C/C=C\CCCCCCCC(=O)OCC	-13.6%
O=C(O)CCC(=O)OC[C@@H](NC(=O)C(Cl)Cl)[C@H](O)c1ccc([N+](=O)[O-])cc1	12.7% [at 42.5 µM]

Target: Estrogen receptor (Homo sapiens) (UniProt P03372)
Sequence (P03372 whole entry, looked up): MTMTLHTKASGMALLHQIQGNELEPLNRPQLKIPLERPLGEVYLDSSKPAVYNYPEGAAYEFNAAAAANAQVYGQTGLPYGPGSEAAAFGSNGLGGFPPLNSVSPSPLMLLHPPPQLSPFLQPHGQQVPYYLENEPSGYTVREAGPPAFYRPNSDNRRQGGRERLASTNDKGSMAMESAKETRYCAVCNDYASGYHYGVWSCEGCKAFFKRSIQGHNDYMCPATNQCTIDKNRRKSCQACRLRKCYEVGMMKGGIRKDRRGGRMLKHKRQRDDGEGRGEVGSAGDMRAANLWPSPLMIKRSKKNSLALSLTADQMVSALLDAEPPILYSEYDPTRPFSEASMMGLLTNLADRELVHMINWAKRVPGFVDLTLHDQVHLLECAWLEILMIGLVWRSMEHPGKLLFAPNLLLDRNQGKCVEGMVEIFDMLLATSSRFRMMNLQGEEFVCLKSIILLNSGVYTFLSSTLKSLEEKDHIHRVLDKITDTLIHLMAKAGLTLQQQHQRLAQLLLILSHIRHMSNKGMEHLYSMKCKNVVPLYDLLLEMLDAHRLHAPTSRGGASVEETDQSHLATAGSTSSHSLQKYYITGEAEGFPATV
Experiment: qHTS assay to identify small molecule agonists of the estrogen receptor alpha (ER-alpha) signaling pathway in the presence of an antagonist (AID 1259383); also: top concentration of the series differs between compounds; nearly all actives have a fitted effect of over 15% in size
Details: VM7Luc4E2 cells, ERE-luciferase, +ICI-182,780, 22 h; series mostly up to 92.4 µM; activation: at the top concentration
Outline: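 Quantitative HTS confirmation: compounds titrated at 15 concentrations onto estrogen-deprived VM7Luc4E2 cells carrying a four-ERE luciferase construct, with ICI-182,780 present at 10.0nM final. Signal is luminescence after 22hr exposure.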

SMILES	activation
SCCc1cnccn1	-1.66%
CC(C)c1ccc(C(=O)N=C(N)N)cc1S(C)(=O)=O	-1.01% [at 42.5 µM]
OCC(CO)n1cnc(-c2ccc(F)cc2)c1-c1ccnc(Oc2ccccc2)n1	-1.93%
O=C(O)CCS	0.101%
CCCCCCCC(=O)Oc1c(Br)cc(C#N)cc1Br	3.13%
CCN(CC)CC(=O)Nc1c(C)cccc1C(=O)OC	-1.84% [at 42.5 µM]
CC(C)N=C=NC(C)C	-0.133%
[Cl][Nd]([Cl])[Cl]	-2.07%
CC(=O)NNC(C)=O	0.158%
CC(C)(C)S	-1.09%
CCOC(=O)N1CCC(Nc2ccc(Cl)cc2N)CC1	-0.474% [at 42.5 µM]

Test system: not listed separately
Experiment: qHTS assay to identify small molecule agonists or antagonists of the thyroid stimulating hormone receptor (TSHR) signaling pathway - wild type cell line counter screen (AID 1259384)
Details: HEK293 wild type, cAMP HTRF counter-screen; series mostly up to 92.4 µM; cAMP activity change: at the top concentration
Outline: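 Wild-type Hek293 cells, 800/well, 18 h at 37C, then compound with Ro20-1724 for 30 min RT. cAMP by HTRF (cAMP-d2/anti-cAMP cryptate), 1 h RT, fluorescence read. 15 concentrations, triplicates.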

SMILES	cAMP activity change
Nc1nc(-c2ccc([N+](=O)[O-])cc2)cs1	1.3%
Cc1cccc(C)c1NC(=O)c1cc(S(N)(=O)=O)c(Cl)cc1O	-0.136% [at 42.5 µM, stronger effect = higher value]
CC(=O)N[C@@H](Cc1ccc(O)cc1)C(=O)O	0% [at 42.5 µM, stronger effect = higher value]
CCCCCC	-2.93%
Cc1ccccc1S(N)(=O)=O	6.05%
CCN(CC)CCOC(=O)C(c1ccccc1)c1ccccc1	2.9% [at 42.5 µM, stronger effect = higher value]
O=S(=O)(O)CO	2.74%
O=C(O)CN1C(=O)c2cccc3cccc(c23)C1=O	-6.17% [at 42.5 µM, stronger effect = higher value]
COc1ccc(C)cc1	-0.116%
Cc1c[nH]c2ccccc12	-4.93% [at 42.5 µM, stronger effect = higher value]
O=C(O)CCS	8.24%
O=C(O)CCCc1c[nH]c2ccccc12	-5.65%
CCCCCCCC(=O)Oc1c(Br)cc(C#N)cc1Br	-1.44%
CCN(CC)CC(=O)Nc1c(C)cccc1C(=O)OC	-3.46% [at 42.5 µM, stronger effect = higher value]
[Cl][Nd]([Cl])[Cl]	-2.87%
COc1ccc(/C=C/C(=O)c2ccc(OC)cc2OC)cc1	-1.48% [at 42.5 µM, stronger effect = higher value]
CCNc1nc(N)nc(Cl)n1	2.9%
COC(CC(C)CCCC(C)(C)O)OC (centres undefined)	2.77%
CC(=O)NNC(C)=O	-0.459%
Nc1ccn([C@H]2CS[C@@H](CO)O2)c(=O)n1	-2.24%
CCN(CC)C(=O)N1CCN(C)CC1	-5.07% [at 42.5 µM, stronger effect = higher value]
CC(C)(C)S	0.0206%
CCOC(=O)N1CCC(Nc2ccc(Cl)cc2N)CC1	-3.39% [at 42.5 µM, stronger effect = higher value]
CC(=O)OCC(=O)[C@@]1(OC(C)=O)[C@@H](C)C[C@H]2[C@@H]3C[C@H](F)C4=CC(=O)C=C[C@]4(C)[C@@]3(F)[C@@H](O)C[C@@]21C	-0.265% [at 42.5 µM, stronger effect = higher value]
CCCCCCOC(=O)CCCCC	0.866%
CC/C=C\C/C=C\C/C=C\CCCCCCCC(=O)OCC	1.22%
